Experimental data reported in PubChem BioAssay.
For some of these results: Results with a measured potency or affinity are listed apart. The source made the active and inactive calls.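 Rule for the calls, unless noted: active = calcium signal ratio cut to more than 3 SD under the fully stimulated control mean yet still positive, in both repeats and the primary screen; inactive = the rest.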

Tests used:
[1] = test system: TRPC4 beta (transient receptor potential cation channel C4), mouse; assay: activators of mouse TRPC4 channel, confirmation, cell-based, Fluo4 calcium, HEK293 TRPC4beta/mu-opioid, duplicates, 10 µM (AID 2426;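 active = fluorescence ratio normalized to control raised more than 50% in primary screen plus both repeat runs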); conditions: Fluo4 calcium fluorescence, at 10 µM; stronger effect = higher value
[2] = test system: transient receptor potential cation channel C4 beta (TRPC4), mouse; assay: activators of mouse TRPC4 channel, confirmation, cell-based, second round, Fluo4, HEK293 TRPC4beta/mu-opioid, 1 µM (AID 2461;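 active = primary screen active and over 50% activation in each of two duplicate runs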); conditions: Fluo4 calcium fluorescence, at 1 µM; stronger effect = higher value
[3] = test system: TRPC4 (transient receptor potential cation channel C4 beta), mouse; assay: positive allosteric modulators of mouse TRPC4, confirmation, cell-based, second round, Fluo-4, HEK293 TRPC4beta/mu-opioid, 1 µM (AID 2554;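 active = primary screen hit whose fluorescence ratio, in both repeats, exceeds the weak agonist control mean by 3 SD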); conditions: DAMGO EC20, Fluo-4 calcium flux, at 1 µM; stronger effect = higher value
[4] = test system: TRPC4 beta (transient receptor potential cation channel C4), mouse; assay: positive allosteric modulators of mouse TRPC4, confirmation, cell-based, Fluo-4, HEK293 TRPC4beta/mu-opioid (AID 2555;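 active = primary screen hit whose calcium fluorescence ratio, in both repeats, exceeds the weak agonist control mean by 3 SD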); conditions: DAMGO EC20, Fluo-4 calcium flux, at 10 µM; stronger effect = higher value
[5] = biological target: Short transient receptor potential channel 4 (Mus musculus) (UniProt Q9QUQ5); assay: inhibitors of mouse TRPC4 channel, confirmation, cell-based, Fluo4, HEK293 TRPC4beta/mu-opioid (AID 2636;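 active = calcium signal cut by more than 3 SD below the full-agonist control yet still positive, in both repeats and the earlier primary screen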); conditions: DAMGO, Fluo4 calcium flux, at 10 µM; stronger effect = higher value
Sequence of Short transient receptor potential channel 4 (Mus musculus) (Q9QUQ5 whole entry, looked up): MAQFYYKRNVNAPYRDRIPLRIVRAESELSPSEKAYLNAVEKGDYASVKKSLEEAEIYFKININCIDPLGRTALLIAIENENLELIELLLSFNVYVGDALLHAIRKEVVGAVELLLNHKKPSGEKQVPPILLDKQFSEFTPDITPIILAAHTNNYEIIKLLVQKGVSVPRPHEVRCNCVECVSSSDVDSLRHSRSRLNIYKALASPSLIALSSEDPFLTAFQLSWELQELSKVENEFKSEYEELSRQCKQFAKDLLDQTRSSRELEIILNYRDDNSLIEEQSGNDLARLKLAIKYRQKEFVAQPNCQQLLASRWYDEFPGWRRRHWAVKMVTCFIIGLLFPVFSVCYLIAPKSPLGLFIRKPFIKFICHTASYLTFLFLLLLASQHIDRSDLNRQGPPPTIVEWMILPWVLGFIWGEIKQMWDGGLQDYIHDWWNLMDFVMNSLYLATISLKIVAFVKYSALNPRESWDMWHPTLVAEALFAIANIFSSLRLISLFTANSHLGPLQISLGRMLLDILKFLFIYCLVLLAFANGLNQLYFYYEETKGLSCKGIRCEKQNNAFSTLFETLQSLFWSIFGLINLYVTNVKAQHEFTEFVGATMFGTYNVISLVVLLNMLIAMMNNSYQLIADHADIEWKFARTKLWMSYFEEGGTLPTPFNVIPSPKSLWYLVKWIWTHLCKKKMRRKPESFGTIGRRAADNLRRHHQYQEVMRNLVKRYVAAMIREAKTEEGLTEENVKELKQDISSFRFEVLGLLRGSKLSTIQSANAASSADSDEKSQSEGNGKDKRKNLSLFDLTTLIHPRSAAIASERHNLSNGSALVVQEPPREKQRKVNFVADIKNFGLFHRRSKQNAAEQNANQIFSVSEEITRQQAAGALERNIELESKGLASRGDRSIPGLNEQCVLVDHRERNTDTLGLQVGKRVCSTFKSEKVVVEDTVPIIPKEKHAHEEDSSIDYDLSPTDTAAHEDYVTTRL

[6] = biological target: Short transient receptor potential channel 4 (Mus musculus) (UniProt Q9QUQ5); assay: inhibitors of mouse TRPC4 channel, confirmation, cell-based, second round, Fluo4, HEK293 TRPC4beta/mu-opioid, 1 µM (AID 2637); conditions: Fluo4 calcium flux, DAMGO, at 1 µM; stronger effect = higher value;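 for inhibition: percent of integrated ratio relative to wells lacking test compound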
[7] = biological target: Short transient receptor potential channel 4 (Mus musculus) (UniProt Q9QUQ5); assay: mouse TRPC4 channel activators, dose response, cell-based, HEK293 TRPC4/mu-opioid, Fluo-4 calcium (AID 434937;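 active = primary screen activator hit with a dose response curve and TRPC4 channel activation at any tested dose; inactive = no activation, no dose response, or not a primary hit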)
[8] = biological target: Short transient receptor potential channel 4 (Mus musculus) (UniProt Q9QUQ5); assay: TRPC4 positive allosteric modulators, dose response, cell-based, HEK293 TRPC4/mu-opioid, Fluo-4 calcium, EC20 DAMGO (AID 434941;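 active = earlier screen potentiator hit that boosts the TRPC4 ion channel at some dose, with a dose response; inactive = no potentiation, no dose response, or not a prior hit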;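 note: calcium entry triggered by an EC20 dose of DAMGO at the co-expressed mu-opioid receptor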)
[9] = biological target: Short transient receptor potential channel 6 (Mus musculus) (UniProt Q61143); assay: inhibition of mouse TRPC6 channel, confirmation, selectivity assay for TRPC4 inhibitor project, cell-based, HEK293, membrane potential dye, duplicate (AID 434948;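 active = active in primary screen and both duplicates, each dropping signal beyond three positive-control SD with fluorescence still positive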); conditions: HEK293 TRPC6, membrane potential dye fluorescence, at 10 µM, stimulated with maximal-effect acetylcholine; stronger effect = higher value
Sequence of Short transient receptor potential channel 6 (Mus musculus) (Q61143 whole entry, looked up): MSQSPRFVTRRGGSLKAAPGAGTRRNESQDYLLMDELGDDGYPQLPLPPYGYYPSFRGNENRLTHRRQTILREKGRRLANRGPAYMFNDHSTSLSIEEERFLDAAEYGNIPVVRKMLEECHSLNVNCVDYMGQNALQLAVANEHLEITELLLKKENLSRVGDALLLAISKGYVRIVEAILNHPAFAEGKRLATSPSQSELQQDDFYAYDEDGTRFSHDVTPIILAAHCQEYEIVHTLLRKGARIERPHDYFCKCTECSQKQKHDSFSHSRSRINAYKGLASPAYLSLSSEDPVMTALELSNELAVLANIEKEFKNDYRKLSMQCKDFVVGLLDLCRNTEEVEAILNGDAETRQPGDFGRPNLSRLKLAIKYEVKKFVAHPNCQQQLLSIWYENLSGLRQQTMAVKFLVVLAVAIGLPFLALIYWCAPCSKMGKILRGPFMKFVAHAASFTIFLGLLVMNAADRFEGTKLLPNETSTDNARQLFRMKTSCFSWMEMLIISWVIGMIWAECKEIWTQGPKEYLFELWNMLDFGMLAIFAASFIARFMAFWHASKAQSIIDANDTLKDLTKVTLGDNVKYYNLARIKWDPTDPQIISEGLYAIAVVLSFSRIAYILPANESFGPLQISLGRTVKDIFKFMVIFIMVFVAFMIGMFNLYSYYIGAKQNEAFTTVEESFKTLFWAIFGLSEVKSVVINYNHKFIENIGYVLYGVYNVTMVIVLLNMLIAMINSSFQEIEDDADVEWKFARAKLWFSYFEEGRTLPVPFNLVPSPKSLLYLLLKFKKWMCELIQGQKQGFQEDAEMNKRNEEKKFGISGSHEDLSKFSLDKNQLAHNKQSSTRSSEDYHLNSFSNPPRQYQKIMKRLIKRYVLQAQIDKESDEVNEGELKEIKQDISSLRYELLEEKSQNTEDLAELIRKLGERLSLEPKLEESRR

[10] = biological target: Short transient receptor potential channel 6 (Mus musculus) (UniProt Q61143); assay: activation of mouse TRPC6 channel, confirmation, selectivity assay for TRPC4 activator project, cell-based, HEK293, membrane potential dye, duplicate (AID 434950;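 active = membrane potential signal rise above negative control mean plus 3 SD in both duplicates, also active in the earlier TRPC4 screen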); conditions: HEK293 TRPC6, membrane potential fluorescence, at 10 µM; stronger effect = higher value
[11] = biological target: Short transient receptor potential channel 6 (Mus musculus) (UniProt Q61143); assay: TRPC6 potentiation by TRPC4 potentiator hits, confirmation, selectivity assay for TRPC4 potentiator project, HEK293 cells, membrane potential dye, duplicate (AID 434952;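 active = compound raising the membrane signal above positive-control mean plus 3 SD in both repeats, and a primary screen hit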); conditions: HEK293 TRPC6, membrane potential dye fluorescence, at 10 µM, maximal acetylcholine added after compound; stronger effect = higher value
[12] = biological target: Short transient receptor potential channel 4 (Mus musculus) (UniProt Q9QUQ5); assay: calcium flux activators in TRPC4/5HT1a cells, counter-screen for TRPC4 activator project, cell-based, second counter screen, HEK293 TRPC4/5HT1a, Fluo-4 (AID 434977;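 active = calcium signal rise above buffer-control mean plus 5 SD in both duplicates, and also a hit in the primary screen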); conditions: Fluo-4 calcium flux, at 10 µM; stronger effect = higher value
[13] = calcium flux inhibitors in TRPC4/5HT1a cells, confirmation, counter-screen for TRPC4 inhibitor project, cell-based, second counter screen, HEK293 TRPC4/5HT1a, Fluo-4 (AID 434978;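 active = primary screen active whose calcium signal fell more than 3 SD beyond the full-serotonin control mean in both duplicate plates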;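 for outcome: serotonin given first at submaximal then at maximal dose after compound preincubation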); conditions: Fluo-4 calcium flux, at 10 µM, serotonin added to trigger calcium flux; stronger effect = higher value
[14] = test system: TRPC4 (mouse), co-expressed with 5HT1a in HEK293; assay: calcium flux potentiators in TRPC4/5HT1a cells, confirmation, counter-screen for TRPC4 potentiator project, cell-based, second counter screen, HEK293 TRPC4/5HT1a, Fluo-4 (AID 434979;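 active = signal rise over 3 SD above mean of control wells given weak agonist, in both repeats and first screen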); conditions: Fluo-4 calcium flux, at 10 µM, serotonin added at its EC20 dose; stronger effect = higher value
[15] = calcium flux activation in mu-opioid HEK293 cells, confirmation, counter-screen for TRPC4 activator project, cell-based, HEK293 mu-opioid receptor line (AID 449723;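 active = hit in primary screen, with calcium signal over 5 SD above buffer well mean in both duplicates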;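 note: counter screen cells carry the mu-opioid receptor alone and lack TRPC4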); conditions: Fluo-4 calcium fluorescence, at 10 µM; stronger effect = higher value
[16] = calcium flux enhancement in mu-opioid HEK293 cells, confirmation, counter-screen for TRPC4 allosteric potentiator project, cell-based, HEK293 mu-opioid receptor line (AID 449724;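 active = calcium signal rise more than 3 SD above the low-dose agonist control mean, in both duplicate plates and the primary screen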); conditions: Fluo-4 calcium flux, at 10 µM, compound added before EC20 DAMGO stimulus; stronger effect = higher value

Row | SMILES | outcome [1] | outcome [2] | outcome [3] | outcome [4] | inhibition [5] | outcome [6] | outcome [7] | outcome [8] | outcome [9] | outcome [10] | outcome [11] | outcome [12] | outcome [13] | outcome [14] | outcome [15] | outcome [16] | inhibition [13] | outcome [5] | inhibition [6] | inhibition [9]
1 | CSCCNCc1cn(-c2ccc(F)cc2F)nc1-c1ccccc1C | inactive | inactive | inactive | inactive | 91% (active) | inactive | inactive | inactive | inactive | inactive | inactive | inactive | inactive | inactive | inactive | inactive | – | – | – | –
2 | Cc1nn(C(=O)c2cccnc2)c(C)c1Sc1ccccc1 | inactive | inactive | inactive | inactive | 92% (active) | inactive | inactive | inactive | inactive | inactive | inactive | inactive | – | inactive | inactive | inactive | 16.5% (active) | – | – | –
3 | CCCCNc1nc(-c2ccccc2)c(C(=O)OCC)cc1C#N | inactive | inactive | inactive | inactive | 94% (active) | inactive | inactive | inactive | inactive | inactive | inactive | inactive | – | inactive | inactive | inactive | 15% (active) | – | – | –
4 | Cc1ccccc1N1CC(O)(c2cccs2)[N+]2=C1CCCC2 (stereo unspecified) | inactive | inactive | inactive | inactive | – | inactive | inactive | inactive | inactive | inactive | inactive | inactive | inactive | inactive | inactive | inactive | – | inactive | – | –
5 | COc1cc(/C=C2\SC(=S)N(NS(=O)(=O)c3ccc(C)cc3)C2=O)cc(OC)c1OC | inactive | inactive | inactive | inactive | 95% (active) | inactive | inactive | inactive | inactive | inactive | inactive | inactive | – | inactive | inactive | inactive | 34.5% (active) | – | – | –
6 | COc1ccc(CN(C(=O)c2snc(C(N)=O)c2N)C(CC(C)C)C(=O)NC2CCCCC2)cc1 (stereo unspecified) | inactive | inactive | inactive | inactive | 82% (active) | inactive | inactive | inactive | inactive | inactive | inactive | inactive | – | inactive | inactive | inactive | 30.8% (active) | – | – | –
7 | C#Cc1ccc(CN2CCCC(C(=O)Nc3ccccc3Oc3cccnc3)C2)cc1 (stereo unspecified) | inactive | inactive | inactive | inactive | 92% (active) | – | inactive | inactive | inactive | inactive | inactive | inactive | – | inactive | inactive | inactive | 21.7% (active) | – | 39% (active) | –
8 | CCCCn1c(NCc2ccc(N(C)C)cc2)nc2ccccc21 | inactive | inactive | inactive | inactive | 93% (active) | – | inactive | inactive | – | inactive | inactive | inactive | – | inactive | inactive | inactive | 24.4% (active) | – | 50% (active) | 51.5% (active)
9 | c1ccc(NC(=NCc2ccco2)c2ccccc2)cc1 | inactive | inactive | inactive | inactive | 94% (active) | – | inactive | inactive | inactive | inactive | inactive | inactive | inactive | inactive | inactive | inactive | – | – | 45% (active) | –
10 | CC[n+]1c(/C=C/Nc2ccccc2)oc2ccc(OC)cc21 | inactive | inactive | inactive | inactive | 92% (active) | inactive | inactive | inactive | – | inactive | inactive | inactive | – | inactive | inactive | inactive | 34% (active) | – | – | 46.5% (active)
11 | CCOc1ccccc1-n1c(SCC(=O)Nc2nccs2)nnc1-c1ccoc1C | inactive | inactive | inactive | inactive | 52% (active) | – | inactive | inactive | inactive | inactive | inactive | inactive | inactive | inactive | inactive | inactive | – | – | 44% (active) | –
12 | Cc1nc(N2CCN(c3ccccn3)CC2)c2c(C)c(C(=O)N3CCN(c4ccc(F)cc4)CC3)sc2n1 | inactive | inactive | inactive | inactive | 99% (active) | – | inactive | inactive | inactive | inactive | inactive | inactive | inactive | inactive | inactive | inactive | – | – | 48% (active) | –
13 | CCOc1ccc(Cl)cc1/C=N/O | inactive | inactive | inactive | inactive | 86% (active) | inactive | inactive | inactive | – | inactive | inactive | inactive | – | inactive | inactive | inactive | 39.8% (active) | – | – | 2% (active)
14 | Cc1ccc(Sc2ccc(CO)cc2[N+](=O)[O-])cc1 | inactive | inactive | inactive | inactive | 98% (active) | inactive | inactive | inactive | inactive | inactive | inactive | inactive | – | inactive | inactive | inactive | 7.78% (active) | – | – | –
15 | O=c1oc2ccccc2c(Nc2ccccc2)c1CN1CCCCC1 | inactive | inactive | inactive | inactive | 84% (active) | – | inactive | inactive | inactive | inactive | inactive | inactive | inactive | inactive | inactive | inactive | – | – | 46% (active) | –
16 | CCCOc1ccc(Br)cc1/C=N/O | inactive | inactive | inactive | inactive | – | – | inactive | inactive | inactive | inactive | inactive | inactive | inactive | inactive | inactive | inactive | – | inactive | 54% (active) | –
